# Source: PubChem BioAssay
# Most compounds without a hit are left out; they make up all but 1.5% or so of the library.
# PLC-beta3 inh – blocks human PLC-beta3 enzyme activity; Q01970; Purified PLC-beta3, fluorogenic substrate, fluorescence; inhibition, % at 12.2 µM; 0.18% of 370,000 active; AID 720704; in the data active = inhibition above about 11%;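 also: 0% = median of compound wells on plate and 100% = full blocker control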
# Target sequence (Q01970 whole entry, looked up): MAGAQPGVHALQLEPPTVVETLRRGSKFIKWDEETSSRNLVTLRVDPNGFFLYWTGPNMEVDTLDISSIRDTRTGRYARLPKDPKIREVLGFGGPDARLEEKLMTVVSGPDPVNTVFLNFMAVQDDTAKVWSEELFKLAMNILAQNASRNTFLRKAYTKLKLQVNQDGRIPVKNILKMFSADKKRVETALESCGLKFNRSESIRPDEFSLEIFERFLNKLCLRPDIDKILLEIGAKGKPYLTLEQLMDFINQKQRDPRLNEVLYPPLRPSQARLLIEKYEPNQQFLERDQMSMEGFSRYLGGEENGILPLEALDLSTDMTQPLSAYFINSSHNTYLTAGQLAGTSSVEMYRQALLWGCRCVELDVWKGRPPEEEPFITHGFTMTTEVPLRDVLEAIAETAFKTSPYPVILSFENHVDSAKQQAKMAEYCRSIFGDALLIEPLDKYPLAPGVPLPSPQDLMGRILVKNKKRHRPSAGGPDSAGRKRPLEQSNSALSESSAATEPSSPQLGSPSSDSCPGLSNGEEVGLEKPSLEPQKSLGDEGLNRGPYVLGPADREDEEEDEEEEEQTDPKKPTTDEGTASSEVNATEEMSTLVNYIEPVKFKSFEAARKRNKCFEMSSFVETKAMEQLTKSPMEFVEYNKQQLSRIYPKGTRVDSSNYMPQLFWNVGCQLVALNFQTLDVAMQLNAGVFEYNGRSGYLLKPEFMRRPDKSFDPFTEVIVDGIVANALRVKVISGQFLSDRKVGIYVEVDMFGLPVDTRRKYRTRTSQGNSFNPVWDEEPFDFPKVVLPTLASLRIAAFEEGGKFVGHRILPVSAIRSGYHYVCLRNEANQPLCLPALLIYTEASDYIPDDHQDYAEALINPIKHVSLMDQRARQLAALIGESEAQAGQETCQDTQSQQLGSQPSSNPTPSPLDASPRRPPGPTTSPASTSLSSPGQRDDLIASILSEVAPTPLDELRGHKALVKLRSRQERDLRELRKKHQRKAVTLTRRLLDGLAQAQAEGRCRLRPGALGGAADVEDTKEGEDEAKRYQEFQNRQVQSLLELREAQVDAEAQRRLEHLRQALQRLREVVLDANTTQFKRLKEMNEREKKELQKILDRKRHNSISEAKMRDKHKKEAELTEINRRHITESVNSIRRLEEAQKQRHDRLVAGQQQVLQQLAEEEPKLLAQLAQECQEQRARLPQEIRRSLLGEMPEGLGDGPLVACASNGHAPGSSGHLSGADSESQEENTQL
# HGIII-sPLA2 inh – Inhibits HGIII-sPLA2 liposome hydrolysis, primary screen | QFRET BODIPY PC-A2 liposome hydrolysis, fluorescence | 0.56% of 370,000 active | inhibition, % at 12.2 µM;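 active = inhibition above mean plus 3 SD of compounds lying within the high and low control bounds, cut at about 19% in these data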;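 also: 0% = median of test compound wells and 100% = no enzyme DMSO wells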
# PLCg1 inh – inhibitors of human phospholipase C gamma1; inhibition, % at 12.2 µM; P19174; 0.84% of 370,000 active; AID 720700; purified PLC-gamma1, fluorogenic substrate, fluorescence; in the data active = inhibition above about 9.5%
# DAGLB inh – diacylglycerol lipase beta (human) inhibition; Q8NCG7; inhibition, % at 5.17 µM; 0.059% of 340,000 active; AID 504411; HEK293T DAGLB membrane lysate, EnzChek fluorogenic substrate; in the data active = inhibition above about 34%;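 also: 0% = enzyme with vehicle and 100% = wells lacking enzyme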
# sPLA2 confirm – human GIII-sPLA2 inhibition, confirmation. shares compounds with HGIII-sPLA2 inh. recombinant hGIII-sPLA2, BODIPY PC-A2 QFRET fluorescence. inhibition, % at 12.2 µM. 34% of 2,000 active. AID 743280;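 active = mean inhibition across triplicates above the hit cutoff set in the earlier primary screen, cut at about 19% in these data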;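 also: 0% = enzyme with DMSO and 100% = DMSO wells lacking enzyme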
# BODIPY interf – counter-screen for HGIII-sPLA2 inhibitors: 535nm fluorescence interference | 8.5% of 2,000 active | AID 743282 | BODIPY FL product fluorescence interference, QFRET | inhibition, % at 12.2 µM | shares compounds with HGIII-sPLA2 inh;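 active = average inhibition above the solvent-only control mean plus 3 SD, cut at about 6% in these data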;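 also: 0% = DMSO with substrate plus product and 100% = DMSO with substrate alone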
# 535nm interf DR – counter-screen for HGIII-sPLA2 inhibitors: 535nm fluorescence interference, dose response; shares compounds with HGIII-sPLA2 inh; BODIPY FL product fluorescence interference, cell-free; AID 743455; 240 tested, under 10 active; IC50, µM;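 active = IC50 at or below 10 µM; inactive = IC50 above 10 µM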
# * = called active by the depositor; i = inactive; . = no result given.
SMILES,PLC-beta3 inh,HGIII-sPLA2 inh,PLCg1 inh,DAGLB inh,sPLA2 confirm,BODIPY interf,others
S=C(NCC1CCCO1)Nc1ccc(Cl)cc1Cl (stereo not drawn),-1.4,24.5*,6.4,0.7,3.2,-3.9,
CCCn1c(NC(=S)Nc2ccccc2)nc2ccccc21,-17.2,37.0*,-14.8,6.8,48.2*,5.8,535nm interf DR=>122
CC(=O)Nc1cccc2ncccc12,-9.5,23.9*,-1.5,-1.7,1.4,-5.9,
COc1ccc(/C(C)=N/N=C(N)N)c(O)c1,-4.7,0.5,4.9,0.5,.,.,
O=C(CSc1nc2ccccc2nc1N1CCCC1)N1CCN(C(c2ccccc2)c2ccccc2)CC1,-9.6,3.9,-6.3,.,.,.,
Cc1ccc(Cn2c(C(C)Nc3nc(-c4ccc(Cl)c([N+](=O)[O-])c4)cs3)nc3cc(C(F)(F)F)ccc32)cc1 (stereo not drawn),-3.7,1.9,1.2,-12.3,.,.,
CCOC(=O)[C@@]12CN(C(=O)OC(C)(C)C)CC=C1N(Cc1ccc(OC)cc1)C(=O)[C@H]2CC(=O)NCCC(C)C,1.1,-2.9,-2.0,.,.,.,
COc1cc(C(=O)NNc2nc3cc4c(cc3s2)OCO4)cc(OC)c1OC,-9.9,19.2*,-12.7,5.4,18.5,-4.8,
Oc1ccccc1/C=N/n1c(COc2ccccc2)n[nH]c1=S,-10.3,23.7*,-3.3,5.2,16.1,2.1,
CN(Cc1ccccc1)S(=O)(=O)c1ccc(NC(=O)C2CCCO2)cc1 (stereo not drawn),-4.6,23.4*,4.1,0.7,-4.7,-13.8,
CCCC(=O)Nc1c(-c2ccccc2)c(=O)c(C)nn1-c1ccccc1,2.0,20.1*,6.2,0.0,-2.6,-6.6,
CC(C)(C)NC(=S)NNC(=O)c1ccccc1Cl,-3.9,21.8*,-2.6,0.5,23.1*,-4.6,
Cc1ccc(-n2c(SCC(=O)Nc3ccc(S(=O)(=O)Nc4cc(C)nc(C)n4)cc3)nnc2-c2ccncc2)cc1,-13.7,-75.1,-10.8,.,.,.,
CCC[C@H]1[C@H](N)CC[C@@]23CCCN2C(=O)CCC[C@@H]13,0.6,12.3,-0.4,.,.,.,
O=C(/C=C/c1ccccc1)NC(=S)NNC(=O)c1cnccn1,-9.0,24.5*,5.3,-0.3,33.9*,-0.8,535nm interf DR=>122
COC(=O)C1=C(C)N(Cc2ccc(C(F)(F)F)cc2)C(=NCc2ccc(OC)cc2)NC1c1ccccc1 (stereo not drawn),-1.5,21.1*,3.5,.,-23.9,-34.8,
COc1ccc(CNC(C)CCc2ccccc2)cc1 (stereo not drawn),3.9,20.5*,2.5,0.8,8.9,-15.7,
CCc1cc2c(=O)[nH]c(COC)nc2s1,4.5,19.3*,1.8,-1.6,1.6,-5.3,
CCOc1ccc(C(=O)Nc2c3c(nn2-c2ccc(C)cc2)CS(=O)C3)cc1OCC (stereo not drawn),4.3,4.4,7.2,1.4,.,.,
CCOC(=O)C1(Cc2ccccc2)CCN(Cc2ccccc2[N+](=O)[O-])CC1,-4.6,0.7,-0.3,.,.,.,
CSc1cccc(NC(N)=O)c1,-5.7,-1.5,-1.7,.,.,.,
COc1ccc(CCC(C)NCc2ccc(C(F)(F)F)cc2)cc1 (stereo not drawn),-51.7,17.9,-39.3,-2.7,.,.,
COC(=O)c1ccc(/C=N/N2CCN(Cc3ccccc3Cl)CC2)cc1,-3.2,-0.6,-0.6,-7.4,.,.,
CCc1ccc(NC(=O)COc2ccc3c(c2)OCO3)cc1,-9.4,3.2,-0.8,-18.9,.,.,
CC(=O)c1cc(-c2cccc(C(C)C)c2)c(=O)n2c1CCC2,-2.8,-3.5,-0.8,.,.,.,
SMILES,PLC-beta3 inh,HGIII-sPLA2 inh,PLCg1 inh,DAGLB inh,sPLA2 confirm,BODIPY interf,others
CC(C)(C)c1cc(CCC(=O)NCCc2ccccn2)cc(C(C)(C)C)c1O,-2.4,4.4,-0.7,1.0,.,.,
Cc1ccc(NC(=O)CCN2CCN(CCO)CC2)cc1Br,-1.5,22.8*,6.2,-1.0,-5.5,-2.9,
Cc1c(Cl)ccc2sc(NC(=O)CN3C(=O)c4ccccc4C3=O)nc12,-0.7,19.5*,2.9,1.7,-0.2,-7.7,
Nc1ccc2nc(-c3ccccc3)[nH]c2c1,i,9.3,i,0.8,.,.,
CC(=O)c1[nH]c(C)c(C(C)=O)c1C,2.3,5.7,-1.4,-1.2,.,.,
Cc1ccc2nc(NNC(=O)c3ccc4c(c3)OCCO4)sc2c1,-4.2,25.0*,-2.1,2.0,31.7*,-0.4,535nm interf DR=>122
CCCCCCCCN1CCS(=O)(=O)N(Cc2ccc(Cl)cc2)C(C(=O)OC)C1 (stereo not drawn),-0.7,1.1,-1.2,.,.,.,
O=C(NNC(=S)Nc1ccccc1Cl)c1ccccc1Br,-7.2,22.4*,1.1,6.1,25.9*,5.8,
Fc1cccc(F)c1/C=N/NC(=S)Nc1cccnc1,0.8,7.9,1.0,0.9,.,.,
C=CCN1C(=O)[C@@H](CC(=O)NCCCC)[C@]2(C(=O)OC)CCCCC=C12,-1.7,-1.8,2.4,.,.,.,
CCNC(=O)OCCN1C(=O)CCC12CCC(c1ccc(Cl)cc1)CC2 (stereo not drawn),-0.9,10.4,-0.8,.,.,.,
COc1ccc(N(CC(=O)NCc2ccco2)S(C)(=O)=O)cc1OC,2.6,12.1,4.7,1.1,.,.,
COC(=O)C1=NN(C(=O)c2ccccc2)C(O)(c2ccc([N+](=O)[O-])cc2)C1 (stereo not drawn),-0.1,33.3*,1.5,10.9,56.6*,16.9*,
O=C(CSc1nnc(-c2cccnc2)n1C1CCCCC1)NC1CCCCCC1,0.9,2.6,1.8,.,.,.,
CNC(=S)NN=C(C)c1ccc(OC)cc1O,1.2,26.6*,-1.5,2.2,31.2*,3.5,535nm interf DR=>122
COc1ccc(CCN2CCCn3c2nc2c3c(=O)n(CC(C)C)c(=O)n2C)cc1OC,3.9,24.1*,6.1,-1.7,12.8,-16.9,
CC(C)N1CCC(N2CCN(C/C=C/c3ccc(F)cc3)CC2CCO)CC1 (stereo not drawn),-0.2,19.9*,-0.8,0.1,0.9,-9.0,
CCOC(=O)N1CCN(C(=O)CSc2nc(CC)nc3c2c(=O)n(C)c(=O)n3C)CC1,-5.4,20.6*,1.2,1.3,-0.9,-19.5,
CC(OC(=O)c1nn(C)c(=O)c2ccccc12)C(=O)NC1CCCCC1C (stereo not drawn),-5.1,19.4*,1.8,-1.1,-1.5,-5.1,
O=c1c2ccccc2[nH]c(=S)n1Cc1cccnc1,3.6,20.1*,-1.3,-0.5,11.3,-5.1,
CCOc1ccccc1/C=N/n1c(COc2ccccc2)n[nH]c1=S,-1.7,22.6*,6.6,0.2,19.2*,6.9*,
COc1ccc(S[C@]2(C(=O)N3CCN(c4ncccn4)CC3)CC(=O)N(S(=O)(=O)c3ccc(F)cc3)[C@@H]2c2ccc(OC)cc2)cc1,4.0,-7.2,3.6,.,.,.,
C=CCn1c(SCc2n[nH]c(=S)n2-c2ccccc2)nnc1-c1ccccc1,-6.6,20.1*,-2.1,2.2,9.4,-0.5,
